Screening data as filed in PubChem BioAssay.
This is a sample that favours compounds with a hit; in the whole collection about 3% have one here.
TRAIL sens C8 = sensitizes caspase-8 expressing cells to TRAIL. NB7+C8 cells + TRAIL, ATPlite viability luminescence. AID 624354. 360,000 tested, 1% active. inhibition (viability loss, TRAIL sensitization), % at 10 µM;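 active means compounds causing at least 50% loss of cell viability in the single-dose screen, relative to plate controls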
SENP7 block = inhibitors of human SENP7 protease; inhibition, % at 5 µM; AID 434973; Q9BQF6; recombinant SENP7, Z-RLRGG-aminoluciferin luminescence, 40 min; 330,000 tested, 1.5% active;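 active means inhibition above about 50% at the single test dose, limit read from the data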
Target sequence (Q9BQF6 706-1050 limits assumed): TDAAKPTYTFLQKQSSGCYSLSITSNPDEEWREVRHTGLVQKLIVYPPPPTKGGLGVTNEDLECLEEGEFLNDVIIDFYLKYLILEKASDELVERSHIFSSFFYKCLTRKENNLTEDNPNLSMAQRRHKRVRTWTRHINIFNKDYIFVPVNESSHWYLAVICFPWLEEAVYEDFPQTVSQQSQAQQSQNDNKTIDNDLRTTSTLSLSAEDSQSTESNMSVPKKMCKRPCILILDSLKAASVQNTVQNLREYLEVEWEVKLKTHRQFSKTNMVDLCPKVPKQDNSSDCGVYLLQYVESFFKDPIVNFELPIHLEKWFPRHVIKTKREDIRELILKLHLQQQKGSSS
SENP8 block-1 = SENP8 (human) protease inhibition | Q96LD8 | recombinant SENP8, Nedd8 substrate fluorescence | inhibition, % at 20 µM | 360,000 tested, 0.64% active | AID 602440; in the data active means inhibition mostly above about 40%, no sharp cut-off; inactive means mostly below about 27%
Target sequence (Q96LD8 whole entry, looked up): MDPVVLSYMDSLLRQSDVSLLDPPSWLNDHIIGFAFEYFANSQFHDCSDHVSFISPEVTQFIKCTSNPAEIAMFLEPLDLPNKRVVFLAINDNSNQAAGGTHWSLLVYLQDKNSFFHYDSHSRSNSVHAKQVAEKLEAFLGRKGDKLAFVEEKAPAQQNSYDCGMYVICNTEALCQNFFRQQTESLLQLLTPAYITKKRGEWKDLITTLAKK
SENP8 block-2 = blocks the human protease SENP8; Q96LD8; purified SENP8, Z-RLRGG-aminoluciferin cleavage, luminescence; inhibition, % at 10 µM; 330,000 tested, 1.2% active; in the data active means inhibition above about 50%
PPC-1+TRAIL kill = kills PPC-1 cancer cells in the presence of TRAIL | PPC-1 cells + TRAIL, ATPLite viability luminescence | cell killing (% activity), % at 4 µM or 5 µM | 220,000 tested, 0.41% active | AID 1443;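 active means cell killing above 50% in the first pass at 4 µM, then a duplicate retest at 5 µM averaging 50% or more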
SENP6 block = blocks the human protease SENP6 | Q9GZR1 | Recombinant SENP6 catalytic domain, aminoluciferin luminescence | inhibition, % at 10 µM | 330,000 tested, 1.8% active;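 active means inhibition above about 50% at the single tested dose, limit read from the data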
SENP8 confirm = confirmation of human SENP8 protease inhibitors; shares compounds with SENP7 block; Recombinant SENP8, Z-RLRGG-aminoluciferin luminescence, 60 min; inhibition, % at 12.5 µM; 6,200 tested, 40% active;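 active means mean inhibition across replicates above about 50%, limit read from the data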
SENP6 conf = human SENP6 inhibition, confirmed; inhibition, % at 12.5 µM; AID 488915; recombinant SENP6, Z-RLRGG-aminoluciferin luminescence; shares compounds with SENP7 block; 6,200 tested, 58% active
SENP7 confirm = confirmation of human SENP7 protease inhibitors; shares compounds with SENP7 block; recombinant SENP7, Z-RLRGG-aminoluciferin luminescence, 40 min; inhibition, % at 12.5 µM; 6,200 tested, 69% active; AID 488917
Casp3 select = selectivity test for SENP inhibitors: human caspase-3 inhibition. shares compounds with SENP7 block. purified caspase-3, Z-DEVD-aminoluciferin luminescence, 60 min. inhibition, % at 12.5 µM. 6,200 tested, 60% active. AID 488918;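 active means mean inhibition above about 50%, limit read from the data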
SENP luc ctr = interferes with luciferase luminescence in SENP counter-screen | shares compounds with SENP7 block | Pre-incubated SENP8/Z-RLRGG-aminoluciferin, luciferase luminescence interference | inhibition, % at 12.5 µM | 6,200 tested, 39% active;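 active means mean inhibition above about 50% when retested at one dose, limit read from the data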
Hits are given with their value; - = inactive; . = no result given.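 How the source made its calls, unless noted: active means mean inhibition above about 50% in the one-dose retest (limit read from the data); inactive means the rest.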

SMILES	TRAIL sens C8	SENP7 block	SENP8 block-1	SENP8 block-2	PPC-1+TRAIL kill	SENP6 block	SENP8 confirm	SENP6 conf	SENP7 confirm	Casp3 select	SENP luc ctr
Oc1cccc2c(NC(=S)Nc3ccc(OC(F)F)cc3)cccc12	-	-	-	80	-	94	-	-	-	-	-
COc1ccc(C(=O)/C=C/c2ccc(O)cc2)cc1	-	62	-	51	-	-	-	57	76	-	89
CCCN(C1CCS(=O)(=O)C1)S(=O)(=O)c1cc(OC)ccc1OC (stereo not given)	-	-	-	-	.	-	.	.	.	.	.
O=C1CN(c2nc3nonc3nc2N2CCCCC2)CCN1	-	-	-	-	-	-	.	.	.	.	.
CCN(C(=O)Cn1cnc2c1c(=O)n(C)c(=O)n2C)C1CCS(=O)(=O)C1 (stereo not given)	-	-	-	-	.	-	.	.	.	.	.
CN(C1=C(NC(=O)c2ccccc2)C(=O)c2ccccc2C1=O)C1CCS(=O)(=O)C1 (stereo not given)	-	53.0	63.8	60.0	-	95.0	69.9	86.8	57.3	75.2	-
Cn1ccnc1SCC(=O)c1ccc(O)cc1	-	-	-	-	-	55	-	-	67	80	52
O=[N+]([O-])c1ccc(O)c(/C=N/Nc2ncnc3c2cnn3-c2ccccc2)c1	-	93	-	93	.	90	87	91	100	-	-
CSc1ccc(CN2CCC(n3nccc3NC(=O)C3CCOC3)CC2)cc1 (stereo not given)	-	-	-	-	.	-	.	.	.	.	.
Cc1ccc(-c2nc3cc(N)ccc3o2)cc1Br	-	91	-	87	.	93	-	91	101	74	-
COc1cc(/C=N/Nc2snc(SC)c2C#N)cc(OC)c1OC	-	-	-	-	-	-	.	.	.	.	.
Cc1nnc(NC(=O)c2ccc3ccccc3c2)s1	-	58	-	-	.	-	-	-	-	-	-
O=C(N/N=C/c1ccc(O)cc1)c1cccc(N/N=C/c2ccc(O)cc2)c1	-	-	-	-	-	52	-	-	-	-	-
Cc1noc(C)c1S(=O)(=O)N1CCCC(C(=O)c2cccc(OC(C)C)c2)C1 (stereo not given)	-	-	-	-	-	-	.	.	.	.	.
O=C(Nc1cccc(Cl)c1N1CCCC1)c1ccc([N+](=O)[O-])o1	-	-	-	-	-	-	.	.	.	.	.
CC(=O)c1cccc(NC(=O)COc2ccccc2)c1	-	-	-	-	-	-	.	.	.	.	.
COc1ccc2cc3cc(C(=O)N4CCCC(C)C4)oc3nc2c1 (stereo not given)	-	83	-	59	.	80	-	-	-	-	-
O=C(COC(=O)c1ccc([N+](=O)[O-])s1)c1ccc[nH]1	-	-	-	57	.	-	-	79	-	-	-
Cc1c(C(=O)Nc2cccc([N+](=O)[O-])c2)cnn1-c1ccccc1	-	56	-	-	.	67	51	-	81	-	58
O=C(Oc1ccc(-c2cnc3ccccc3n2)cc1)c1cc([N+](=O)[O-])ccc1Cl	-	77.7	-	-	-	-	-	-	-	-	-
COc1ccc(-c2nnc(NC(=O)C3=COCCO3)o2)cc1	-	-	-	-	-	-	.	.	.	.	.
COc1ccc(C(=O)Nc2nnc(-c3cccs3)s2)cc1	-	56	-	-	-	-	-	-	-	-	-
COc1c(O)cc2oc(-c3ccc(O)cc3)cc(=O)c2c1O	-	59.0	-	-	-	57.0	62.7	59.6	88.5	71.1	70.7
Brc1ccc(-c2cn3nc4c(nc3n2)CCCC4)cc1	-	-	-	73.9	-	69.9	-	66.4	59.9	-	-
CCN(CC)CC(=O)N1CCCC(N2CCN(c3cccc(C(F)(F)F)c3)CC2)C1 (stereo not given)	-	-	-	-	.	-	.	.	.	.	.
SMILES	TRAIL sens C8	SENP7 block	SENP8 block-1	SENP8 block-2	PPC-1+TRAIL kill	SENP6 block	SENP8 confirm	SENP6 conf	SENP7 confirm	Casp3 select	SENP luc ctr
O=C1CC(c2ccccc2)=NO1	-	.	-	.	.	.	.	.	.	.	.
O=C(Nc1ccc2c(c1)OCCO2)c1cccnc1	-	-	-	-	-	-	.	.	.	.	.
Cc1cc(C)c(/C([O-])=C(/C(=S)Nc2ccc(SC(F)F)cc2)[n+]2ccccc2)cc1C	-	-	-	-	-	-	.	.	.	.	.
O=C(NCc1ccccc1)C(Cc1ccccc1)N1C(=O)C2C3CCC(C3)C2C1=O (stereo not given)	-	-	-	-	-	-	.	.	.	.	.
COc1ccc(CN=C2Nc3ccccc3CS2)cc1	-	84.6	-	79.5	-	91.9	86.3	86.5	96.7	81.3	87.5
CCc1ccc(NC(=O)Nc2ccon2)cc1	-	52	-	-	.	-	-	-	70	52	-
O=C(NCCCN1CCOCC1)/C(=C/c1ccco1)NC(=O)c1ccccc1	-	-	-	-	.	-	.	.	.	.	.
CC1CCN(c2nc(-c3cccnc3)nc3scc(-c4ccccc4)c23)CC1	-	-	-	-	-	-	.	.	.	.	.
OC[C@@H]1CN(CCc2ccccc2)C[C@H](n2cnc3c(NCc4ccc(F)cc4)ncnc32)O1	-	.	-	.	.	.	.	.	.	.	.
CCOc1ccc(C(CC(=O)O)NC(=O)C(CC)c2ccccc2)cc1 (stereo not given)	-	-	-	-	.	-	.	.	.	.	.
O=C(Nc1nc2ccccc2s1)c1ccc(N2CCCCC2)c([N+](=O)[O-])c1	-	54	-	-	-	52	-	-	-	-	-
Cn1c(COc2ccccc2O)[n+](C)c2ccccc21	-	-	-	-	.	-	.	.	.	.	.
CCc1ccc(CN2CCC(Oc3cc(C(=O)NC4CC4)ccc3OC)CC2)cc1	-	.	-	.	.	.	.	.	.	.	.
Cc1cc(C)nc(NC(=O)/C=C/c2ccc(Cl)cc2Cl)c1	-	59	-	62	-	76	-	-	79	-	-
O=C(CCN1C(=O)[C@@H]2Cc3ccccc3CN2C1=O)N[C@@H](Cc1ccccc1)C(=O)O	-	-	-	-	.	-	.	.	.	.	.
CCC(=O)Nc1nnc(-c2ccccn2)o1	-	-	-	-	-	-	.	.	.	.	.
CC(O)CNc1nc2ccccc2n1CC(=O)N1CCN(Cc2ccccc2)CC1 (stereo not given)	-	-	-	-	-	-	.	.	.	.	.
N#Cc1c(NC(=O)CSc2ncn[nH]2)sc2c1CCCCC2	-	-	-	67.9	-	76.4	-	83.2	88.8	-	-
CCc1ccc(-c2ccc(C(=O)O)c(C)n2)cc1	-	-	-	-	-	-	.	.	.	.	.
O=C(COC(=O)[C@H](Cc1c[nH]c2ccccc12)NC(=O)c1ccc(Cl)cc1)Nc1ccc2c(c1)OCO2	-	-	-	-	-	-	.	.	.	.	.
